HCMV inh: blocks human cytomegalovirus replication. activity change, negative = inhibition, % at 57.5 µM. AID 1259415. actives 4.5% (n = 410,000). HFF cells, HCMV-luciferase reporter, 72 h; stronger effect = lower value; in the data active = activity change below about -60%; inconclusive = no clear call, values can overlap the other calls; inactive = above about -39%
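Inhibition of viral replication was scored as loss of reporter luminescence in HFFs infected with HCMV-luciferase (MOI 1 PFU/cell) for 72 h; compounds tested at 2 doses, normalized to buffer and Salinomycin controls.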
VACV Venus inh: inhibitors of vaccinia virus (Venus reporter). Vaccinia virus Venus reporter expression, fluorescence. actives 0.46% (n = 330,000). Potency, µM (series often up to 36.5 µM), most hits filed as inhibitors; calls by dose curve; tested in A549 cells; note: nearly all actives have a fitted effect of over 30% in size
Vaccinia mCherry: inhibitors of vaccinia virus infection (mCherry reporter signal); Vaccinia virus mCherry reporter infection, fluorescence; actives 0.63% (n = 310,000); Potency, µM (doses to about 36.5 µM), most hits filed as inhibitors; AID 720579; calls by dose curve; tested in A549 cells; note: nearly all actives have a fitted effect of over 35% in size
LASV entry inh: blocks Lassa virus binding to or entry into cells. AID 540256. Potency, µM (doses to about 37.9 µM), usual class: inhibitors. Lassa virus pseudotype entry inhibition, cell reporter. actives 1.2% (n = 300,000); calls by dose curve; tested in HEK293 cells; note: nearly all actives have a fitted effect of over 50% in size
FMDV antiviral: blocks foot and mouth disease virus | FMDV antiviral cell-based qHTS | Potency, µM (highest dose often 57.9 µM), hits mostly inhibitors | actives 1.2% (n = 410,000) | AID 1159524; calls by dose curve; tested in HEK293T cells; note: read-out not given here; nearly all actives have a fitted effect of over 45% in size
Marburg entry inh: inhibitors of Marburg virus binding or cell entry. AID 540276. Marburg virus pseudotyped entry inhibition, cell reporter. actives 1.8% (n = 300,000). Potency, µM (highest dose often 37.8 µM), actives largely listed as inhibitors; calls by dose curve; tested in HEK293 cells
Hits are given with their value; n = inactive; u = inconclusive; x = not tested or not shown; [ ] = another dose, or the depositor's remark. Sampled rows, rich in hits. Any-hit rate of the full collection: about 6.5%.

SMILES	HCMV inh	VACV Venus inh	Vaccinia mCherry	LASV entry inh	FMDV antiviral	Marburg entry inh
CN(Cc1nc(Cc2ccccc2F)no1)CC1(N2CCOCC2)CCCCC1	n	n	n	n	n	u
O=C(Nc1cccc(Cl)c1)Nc1csc([N+](=O)[O-])c1	-97.4	n	n	u	u	u
COc1cc(=O)n2c(c1C(=O)NC(C)c1ccco1)CCN(Cc1cc(C)ccc1C)CC2 (stereo not given)	x	n	n	x	n	x
COc1ccccc1Oc1ccc(NC(=O)c2ccccc2C)cc1	n	u	u	x	n	x
Cc1cc(Sc2ncnc(N)c2[N+](=O)[O-])ncn1	x	n	n	11µM	20µM	u
COc1ccc(OC)c(NC(=O)c2c(NCc3ccc(C)o3)sc3c2CCC(C)C3)c1 (stereo not given)	n	n	n	n	n	x
COc1ccc(N2CCN(C(=O)C3CCN(S(=O)(=O)c4cn(C)cn4)CC3)CC2)cc1	-72.4	n	n	n	n	x
Fc1ccccc1CSc1ncnc2c1ncn2C1CCCO1 (stereo not given)	u	n	u	u	n	0.89µM
S=C(NCCc1ccccc1)N1CCC2CC1c1cc(-c3ccc4c(c3)OCO4)ccc12 (stereo not given)	-75	n	n	x	n	x
CCn1c(SCC(=O)c2cccs2)nnc1-c1cccs1	n	n	n	u	n	n
Cc1csc(SCc2nnc(-c3ccccc3Br)o2)n1	n	n	n	n	x	n
COc1ccc(-n2c(=O)c(-c3cccs3)nc3cnc(N4CCN(C)CC4)nc32)cc1	x	x	x	x	n	x
CC(SCc1ccccc1)C(=O)N/N=C/c1cc2c(cc1Br)OCO2 (stereo not given)	n	n	n	23µM	n	u
Cc1cc(C(=O)NC2CC(C)(C)Cc3c2cnn3-c2ccccc2)n(C)n1 (stereo not given)	n	n	n	n	u	u
CCOC(=O)Cc1csc(N/N=C/c2cccc([N+](=O)[O-])c2)n1	n	n	n	n	n	n
CC(=O)N1CCC[C@H]1C(=O)NCC1Cc2cc(-c3cccc(OC(F)(F)F)c3)ccc2O1 (stereo not given in full)	x	n	n	x	n	x
COc1ccc(Oc2cc(NC(=O)c3nn(C)cc3[N+](=O)[O-])cc([N+](=O)[O-])c2)cc1	-110	u	u	u	u	n
Fc1ccc(-c2cc(-c3ccccc3)nc(-n3cccn3)n2)cc1	-61	n	n	n	u	u
Cc1ccc[n+](CC(=O)c2cc3ccccc3oc2=O)c1	n	n	n	n	x	n
CCOC(=O)c1c(C)n(C)c2cc(CN(C)C)c(O)c(S(=O)(=O)c3ccccc3)c12	-69	n	n	n	n	n
COc1ccccc1C(=O)NNC(=S)NC(=O)c1cccs1	-78	x	x	x	x	x
Cc1ccc(NC(=O)CSc2nc3ccccc3c(=O)n2CCCN2CCCCC2)cc1C	n	x	x	21µM	n	u
Cc1ccc(-c2csc(=Nc3cccnc3)n2CCCn2ccnc2)cc1C	-95	u	n	u	16µM	u
CCCn1cc(S(=O)(=O)c2cccc(Cl)c2)c(=O)c2cc(F)c(N3CCCC3)cc21	n	n	n	n	n	x
C/C(=N/NC(=O)CSc1nc2ccccc2n1C)c1ccncc1	-101	n	n	n	n	n
SMILES	HCMV inh	VACV Venus inh	Vaccinia mCherry	LASV entry inh	FMDV antiviral	Marburg entry inh
COc1ccc(C(=O)Nc2cccc3c2CCCC3)cc1OC	n	x	x	x	n	x
C=Cc1ccc(Cn2c(C(=O)O)c(CNCc3ccc(F)cc3)c3ccc(C)cc32)cc1	-91	u	u	u	u	x
CC(C)C[C@@H]1NC(=O)[C@H](CCCN)NC(=O)[C@H](C(C)C)NC(=O)[C@@H]2CCCN2C(=O)[C@@H](Cc2ccccc2)NC(=O)[C@H](CC(C)C)NC(=O)[C@H](CCCN)NC(=O)[C@H](C(C)C)NC(=O)[C@@H]2CCCN2C(=O)[C@@H](Cc2ccccc2)NC1=O	x	u	4.5µM	x	6.3µM	x
O=C(CN(Cc1cccs1)C(=O)CSc1nnc(COc2ccccc2)o1)NC1CCCCC1	n	n	x	u	40µM	u
CCc1ccc(NC(=O)CSC2=Nc3ccccc3C3=NC(CC(=O)NCc4cccs4)C(=O)N23)cc1 (stereo not given)	n	n	n	n	u	x
CN(C(=O)c1cnn(-c2ncc3c(n2)-c2ccccc2CCC3)c1C1CC1)C1CCOC1 (stereo not given)	x	n	n	x	n	x
NC(=S)N/N=C/c1ccc(-c2cc(Cl)cc(Cl)c2)o1	u	u	x	n	n	n
Cc1cccc(CN2Cc3cccc4c3[C@H](C=CC4)CC2=O)c1	x	n	n	x	x	x
Cc1csc(C(C)N(C)C(=O)c2cc(NC(=O)C3CCC3)c3c(c2)nc(-c2ccncc2)n3C)n1 (stereo not given)	x	n	n	x	n	x
O=C(NCCC1=CCCCC1)c1ccc2c(c1)N(Cc1cccc(Cl)c1)C(=O)c1ccccc1S2=O (stereo not given)	-62.8	n	n	n	n	x
CCn1c(=O)cc(C(=O)OC)sc1=Nc1ccc(F)c(F)c1	n	n	u	x	32µM	x
N#CC1=C(SCC(=O)Nc2nccs2)NC(=O)CC1c1ccccc1 (stereo not given)	n	n	n	n	n	n
Cc1ccc2c(CNCc3cccs3)c(C(=O)O)n(Cc3ccc(F)cc3)c2c1	-102	n	n	u	n	x
CCN(CC)c1ccc(CNc2nc3ccccc3n2CCN2CCCCC2)cc1	-99	u	u	u	n	u
CCn1cc([N+](=O)[O-])c(C(=O)Nc2nc3ccc(OC)cc3s2)n1	-89	x	x	x	n	x
CCOc1ccc(C(=O)N/N=C(/C)C2C(=O)c3ccccc3C2=O)cc1	n	n	n	n	n	u
CC1CCCC(C)N1C(=O)c1ccccc1Nc1ccc(SC(F)F)cc1 (stereo not given)	n	x	x	u	n	12µM
COc1ccc(S(=O)(=O)c2c(C(=O)c3ccc(C)c(C)c3)cnc3ccc(C)cc23)cc1	u	n	n	x	n	u
COC[C@H]1CCCN1c1ccc2c(c1)O[C@H](COCc1ccccc1)CN([C@@H](C)c1ccccc1)S2(=O)=O	n	n	n	x	n	x
O=C(NCc1ccco1)/C(=C/C=C\c1ccccc1)NC(=O)c1ccc(Br)o1	-69.1	n	n	u	n	u
Cc1ccc(S(=O)(=O)N2CC(=O)Nc3ccccc32)c(C)c1NS(C)(=O)=O	n	n	n	n	n	n
O=C(C(Br)=Cc1ccccc1)c1ccccc1	-83.2	u	u	u	25.1µM	5.01µM
CO/N=C1\CCCc2c(C(=O)NN)sc(SC)c21	-66	n[7.34 µM]	n[7.34 µM]	u	n	u
C[n+]1c(-c2ccccc2)cc2c(=Cc3ccc([N+](=O)[O-])cc3)c3ccccc3n21	-101	n	n	10µM	u	u
Cc1ccc(C(=O)NCC(=O)OCC(=O)c2ccc3ccccc3c2)cc1	x	n	n	x	x	x
Clc1ccc(-c2csc3ncnc(N4CCc5ccccc5C4)c23)cc1	n	n	n	n	u	n
Cc1ccc(NC(=O)Cn2c(=O)n(CCC(=O)N3CCc4ccccc4C3)c(=O)c3ccccc32)c(C)c1	-65.5	n	n	n	n	n
N=c1n(CC(=O)c2ccc([N+](=O)[O-])cc2)c2ccccc2n1Cc1ccccc1	-83	n	n	u	n	u
O=C(CCCn1c(=O)[nH]c2ccsc2c1=O)N1CCN(c2ccc(Cl)cc2)CC1	u	n	n	n	28µM	n

Source: PubChem
